# Inconclusive results are not listed. Where a call stands in place of a potency, no number is given. Some compounds were tested as several samples or in several runs, with calls that do not always agree. Calls of active or inactive are those of the source. Unless noted, the call rests on the fitted dose curve; in most records, active means well fitted curve in the direction sought with a large enough effect in the repeat runs; inconclusive means weak or mixed curves; inactive means no such curve, though single readings can be large; an effect the other way counts as inactive or inconclusive. Non-standard residues stand in square brackets, D forms with d. Residues, ends and D or L forms follow the SMILES beside them. pGlu = O=C1CC[C@@H](C(=O)O)N1
# Tests used:
# [1] = qHTS assay to test for compound auto fluorescence at 535 nm (green) in HEK293 cells (AID 720680)
# [2] = qHTS assay to test for compound auto fluorescence at 460 nm (blue) in HEK293 cell free culture (AID 720681)
# Outline: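 Blue fluorescence (Ex 405/Em 460 nm, triamterene-equivalent) was read immediately after pin transfer of compound or DMSO into medium (DMEM, 10% FBS) without cells.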
# [3] = qHTS assay to test for compound auto fluorescence at 535 nm (green) in HEK293 cell free culture (AID 720682)
# Outline: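 No cells present: wells hold DMEM supplemented with 10% FBS, into which compound or vehicle is pinned. Green emission is then recorded (485 nm excitation, 535 nm emission) and scaled to fluorescein.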
# [4] = qHTS assay to test for compound auto fluorescence at 590 nm (red) in HEK293 cell free culture (AID 720683)
# Outline: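 Red-channel autofluorescence of compounds in culture medium (DMEM, 10% FBS), no cells, measured at 540/590 nm. Rose Bengal sodium is the reference fluorophore for equivalence.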
# [5] = qHTS assay to test for compound auto fluorescence at 590 nm (red) in HepG2 cell free culture (AID 720684)
# Outline: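 Cell-free; medium MEM + 10% FBS; compound or DMSO added by pintool; read Ex 540/Em 590 nm; Rose Bengal sodium as red reference fluorophore.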
# [6] = qHTS assay to test for compound auto fluorescence at 460 nm (blue) in HepG2 cell free culture (AID 720685)
# Outline: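 Cell-free plates of MEM plus 10% FBS received 23 nL compound or DMSO vehicle; blue-channel (405/460 nm) intensity scored against triamterene as reference fluorophore.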
# [7] = qHTS assay to test for compound auto fluorescence at 535 nm (green) in HepG2 cell free culture (AID 720686)
# [8] = qHTS assay to test for compound auto fluorescence at 460 nm (blue) in HepG2 cells (AID 720687)
# Outline: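 Blue-channel autofluorescence (Ex/Em 405/460 nm, triamterene-equivalent) was measured after 1 hr compound exposure at 37 C, 5% CO2. Cells were HepG2, plated overnight at 37 C in MEM plus 10% FBS.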
# [9] = molecular target: Glucocorticoid receptor (Homo sapiens) (UniProt P04150); assay: qHTS assay to identify small molecule agonists of the glucocorticoid receptor (GR) signaling pathway (AID 720691; active means well fitted activation curve with a large enough effect in the signal ratio in the repeat runs, not every such curve was filed as active; the % refers to the signal ratio); conditions: GR-bla HeLa, beta-lactamase reporter ratio, 18 h; activation: at 62.4 µM (top of the series)
# Chain of Glucocorticoid receptor (Homo sapiens) (P04150 whole entry, looked up): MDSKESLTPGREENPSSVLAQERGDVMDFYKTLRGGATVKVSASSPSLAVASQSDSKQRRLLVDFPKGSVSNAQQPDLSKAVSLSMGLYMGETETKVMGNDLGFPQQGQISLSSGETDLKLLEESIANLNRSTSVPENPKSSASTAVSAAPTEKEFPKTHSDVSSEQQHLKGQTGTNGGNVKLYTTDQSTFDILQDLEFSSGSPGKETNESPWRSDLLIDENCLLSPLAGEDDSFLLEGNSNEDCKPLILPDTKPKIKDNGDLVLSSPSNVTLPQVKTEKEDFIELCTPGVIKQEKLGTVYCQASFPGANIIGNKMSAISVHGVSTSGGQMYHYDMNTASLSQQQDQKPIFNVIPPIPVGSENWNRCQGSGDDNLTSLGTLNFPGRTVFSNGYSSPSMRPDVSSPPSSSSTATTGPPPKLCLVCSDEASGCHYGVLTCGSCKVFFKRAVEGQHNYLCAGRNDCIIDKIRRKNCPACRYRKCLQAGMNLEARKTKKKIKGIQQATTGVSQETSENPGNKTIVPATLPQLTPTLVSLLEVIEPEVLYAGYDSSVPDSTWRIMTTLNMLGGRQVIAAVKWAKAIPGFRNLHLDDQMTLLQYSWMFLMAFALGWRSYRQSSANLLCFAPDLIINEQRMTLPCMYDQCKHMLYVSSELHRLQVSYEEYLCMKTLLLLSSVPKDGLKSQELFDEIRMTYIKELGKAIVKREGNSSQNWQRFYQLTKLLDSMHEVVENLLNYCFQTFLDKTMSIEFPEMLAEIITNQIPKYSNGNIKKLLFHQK
# Outline: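 Cells: GR-bla HeLa, endogenous GR with stably integrated GRE-beta-lactamase reporter. Treatment 18 h, 37 C, compounds delivered in DMSO. Detection via LiveBLAzer B/G FRET substrate, 2 h RT, fluorescence intensity.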
# [10] = qHTS assay for identifying genotoxic compounds that show differential cytotoxicity against isogenic chicken DT40 cell lines with known DNA damage response pathways - wild type cell line (AID 743012); further: nearly all actives have a fitted effect of over 60% in size; further: potency means the concentration at half of the fitted maximal effect
# Outline: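 Luminescent ATP viability signal (CellTiter-Glo, 30 min RT) recorded after wild type DT40 cells were incubated with compounds for 40 h at 37 C/5% CO2.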
# [11] = qHTS assay for identifying genotoxic compounds that show differential cytotoxicity against isogenic chicken DT40 cell lines with known DNA damage response pathways - Rad54/Ku70 mutant cell line (AID 743015); further: nearly all actives have a fitted effect of over 60% in size; further: potency means the concentration at half of the fitted maximal effect
# [12] = qHTS assay to identify small molecule antagonists of the androgen receptor (AR) signaling pathway - cell viability counter screen (AID 743033; further: nearly all actives have a fitted effect of over 45% in size)
# [13] = qHTS assay to identify small molecule antagonists of the androgen receptor (AR) signaling pathway using the MDA cell line - cell viability counter screen (AID 743041; further: nearly all actives have a fitted effect of over 45% in size)
# Outline: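 Viability read by CellTiter-Fluor fluorescence in the same wells as the antagonist screen, added after 15.5 h of a 16 h, 37C exposure. Human breast carcinoma MDA-kb2 AR-luc cells, compounds co-dosed with agonist R1881.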
# [14] = qHTS assay for identifying genotoxic compounds that show differential cytotoxicity against isogenic chicken DT40 cell lines with known DNA damage response pathways - Rev3 mutant cell line (AID 743014); further: nearly all actives have a fitted effect of over 55% in size; further: potency means the concentration at half of the fitted maximal effect
# [15] = qHTS assay to identify small molecule antagonists of the glucocorticoid receptor (GR) signaling pathway - cell viability counter screen (AID 720693); further: nearly all actives have a fitted effect of over 55% in size
Compound,Potency [1],Potency [2],Potency [3],Potency [4],Potency [5],outcome [6],Potency [7],outcome [8],Potency [9],Potency [10],Potency [11],Potency [12],Potency [13],Potency [14],Potency [15]
CC(C)[C@@H](N)C(=O)O,inactive,inactive,inactive,inactive,inactive,inactive,inactive,inactive,inactive,inactive,inactive,inactive,inactive,,
C[C@H](/C=C/[C@H](C)C(C)(C)O)[C@H]1CC[C@H]2/C(=C/C=C3C[C@@H](O)C[C@H](O)C3)CCC[C@]12C,inactive,inactive,inactive,inactive,inactive,inactive,inactive,inactive,inactive,inactive,inactive,inactive,inactive,inactive,
CCc1ccc2c(c1)N(CC(C)CN(C)C)c1ccccc1S2 (centres undefined),inactive,inactive,inactive,inactive,inactive,inactive,inactive,inactive,inactive,6.68 µM (active),,,,5.31 µM (active),
COCC1=C(C(=O)OC(C)OC(=O)OC(C)C)N2C(=O)[C@@H](NC(=O)/C(=N\OC)c3csc(N)n3)[C@H]2SC1 (some centres undefined),inactive,inactive,inactive,inactive,inactive,inactive,inactive,inactive,,1.68 µM (active) and inactive,1.06 µM (active) and inactive,,inactive,2.37 µM (active) and inactive,inactive
CCOC(=O)Oc1c(OC)cc(C(=O)O[C@@H]2C[C@@H]3CN4CCc5c([nH]c6cc(OC)ccc56)[C@H]4C[C@@H]3[C@H](C(=O)OC)[C@H]2OC)cc1OC,inactive,inactive,inactive,inactive,inactive,inactive,inactive,inactive,,10.1 µM (active),12.7 µM (active),inactive,inactive,11.4 µM (active),inactive
CC[C@H](C)[C@H](NC(=O)[C@H](Cc1ccccc1)NC(=O)[C@H](C)NC(=O)[C@H](CC(=O)O)NC(=O)[C@H](CCCCN)NC(=O)[C@H](CO)NC(=O)[C@@H]1CCCN1C(=O)[C@@H]1CCC(=O)N1)C(=O)NCC(=O)N[C@@H](CC(C)C)C(=O)N[C@@H](CCSC)C(N)=O ([pGlu]PSKDAFIGLM-NH2),inactive,inactive,inactive,inactive,inactive,inactive,inactive,inactive,,inactive,inactive,inactive,inactive,inactive,inactive
